# Data as given in PubChem BioAssay (NCI).
# This is part of a sample that, as a whole, favours compounds with a hit. Of some 83,000 tested, about 20% had one in any assay.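 How to read the values: 0–100, growth inhibition (40 = 60% inhibited); 0, no net growth; -100 to 0, cell death (-40 = 40% of starting cells died; -100 = all dead).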 Values without a mark were called inactive. Activity calls are given as the source filed them. Rule for the calls: active = growth percent below 10; inactive = the rest.
# Tests used:
# Assay in all cases: NCI-60 one-dose screen, 48 h (100 = growth as untreated, 0 = no growth, -100 = all killed)
# Settings in all cases: 10 µM unless noted
# HCT-15 colon = system: HCT-15 colon
# SNB-75 CNS = system: SNB-75 CNS
# SNB-19 CNS = system: SNB-19 CNS
# U251 CNS = system: U251 CNS
# PC-3 prostate = system: PC-3 prostate
# SK-MEL-5 melanoma = system: SK-MEL-5 melanoma
# UACC-62 melanoma = system: UACC-62 melanoma
# LOX IMVI melanoma = system: LOX IMVI melanoma
# SK-MEL-28 melanoma = system: SK-MEL-28 melanoma
# SK-MEL-2 melanoma = system: SK-MEL-2 melanoma
# EKVX NSCLC = system: EKVX NSCLC
# UO-31 renal = system: UO-31 renal
# TK-10 renal = system: TK-10 renal
# ACHN renal = system: ACHN renal
# CAKI-1 renal = system: CAKI-1 renal
# A498 renal = system: A498 renal
# CCRF-CEM leukemia = system: CCRF-CEM leukemia
# MOLT-4 leukemia = system: MOLT-4 leukemia
# SN12C renal = system: SN12C renal
SMILES,growth (HCT-15 colon),growth (SNB-75 CNS),growth (SNB-19 CNS),growth (U251 CNS),growth (PC-3 prostate),growth (SK-MEL-5 melanoma),growth (UACC-62 melanoma),growth (LOX IMVI melanoma),growth (SK-MEL-28 melanoma),growth (SK-MEL-2 melanoma),growth (EKVX NSCLC),growth (UO-31 renal),growth (TK-10 renal),growth (ACHN renal),growth (CAKI-1 renal),growth (A498 renal),growth (CCRF-CEM leukemia),growth (MOLT-4 leukemia),growth (SN12C renal)
COc1nc(/C=C\Nc2ccc3c(c2)OCCOCCOCCOCCO3)nc(OC)n1,91.5%,72.3%,103%,103%,99.4%,97.5%,93.3%,92.1%,104%,108%,91.8%,79.5%,81.9%,99.8%,93.1%,75.7%,118%,107%,
COc1cc([C@@H](CCO)C[C@H](C)c2ccc3ccccc3c2)cc(OC)c1OC,26.3%,-10% (active),37.8%,27.8%,29.7%,28%,39.2%,39.2%,61.8%,16.1%,49.1%,44.2%,49.3%,43.6%,28.8%,25.3%,21.6%,25.7%,42.2%
C#Cc1cccc(Nc2ncnc3cc(NC(=O)CCl)ccc23)c1,-67.7% (active),-97.2% (active),-70.8% (active),-88.1% (active),-64.9% (active),-93.9% (active),-68.6% (active),-62.7% (active),-45.1% (active),-61.5% (active),-45.5% (active),-91.5% (active),-91.5% (active),-95.9% (active),-82.4% (active),20.5%,-19.4% (active),-16.4% (active),
Nc1ncccc1O,18.7%,121%,101%,81.4%,133%,101%,89.3%,75.2%,106%,17.3%,120%,92.5%,108%,,56.6%,99.7%,84.6%,65%,96.7%
Fc1cc2[nH]ncc2c2c3c(c(-c4cn[nH]c4C(F)(F)F)nc12)CCCC3,4.79% (active),-26.5% (active),8.83% (active),-0.282% (active),34.6%,-66.3% (active),-4.44% (active),-50.6% (active),0.426% (active),-22.1% (active),8.29% (active),-7.31% (active),-8.31% (active),0.165% (active),-7.15% (active),-63.9% (active),1.34% (active),10.9%,4.98% (active)
COc1ccc(C2CC(n3ccnc3)c3cc(OC)c(OC)c(OC)c32)cc1O (stereo not drawn),59.9%,90.2%,93.7%,80.4%,,53.1%,65.5%,86.4%,78.3%,89.6%,101%,79.9%,101%,86.4%,74.5%,88.3%,90.9%,90%,104%
O=C(/C=C/c1ccco1)Nc1ncc(Cc2cc(Cl)ccc2Cl)s1,13.5%,16.6%,44.8%,18.9%,25.3%,15.2%,26.9%,25.9%,57%,36.3%,34.2%,36.6%,51.5%,35.7%,36.5%,10.3%,17.3%,14%,29.6%
C=CN(C(=O)N1CCN(c2cc3c(cc2F)c(=O)c(C(=O)O)cn3C2CC2)CC1)c1nc(-c2ccccc2)cs1,102%,109%,96%,101%,91.1%,95.7%,86%,77.5%,101%,88.3%,109%,84.7%,105%,,-82.3% (active),76%,93.2%,88.2%,92.8%
c1ccc(-c2nc3ccccc3[nH]2)c(OCCCCCOc2ccccc2-c2nc3ccccc3[nH]2)c1,58%,89.8%,91.7%,74.5%,43.4%,58.9%,59.1%,62%,45.9%,85.4%,68.2%,58.6%,,89.4%,104%,71.5%,-44.1% (active),56.3%,
CCSc1ccnc(N)n1,102%,95.2%,103%,105%,96%,107%,99%,99.9%,114%,106%,104%,97.7%,101%,,82.1%,98.1%,97.3%,124%,106%
O=C(c1c[nH]c2ccccc12)c1n[nH]c(=S)n1-c1ccc([N+](=O)[O-])cc1,64.7%,95.4%,116%,105%,83.9%,88.3%,93.1%,100%,107%,86.4%,94.6%,75.2%,117%,96.1%,85.4%,87.9%,85.1%,86%,
COc1ccc2c(c1)C(C)Cc1c(ncnc1-n1cnc3cc(C)ccc31)N2C (stereo not drawn),13.2%,63.3%,33.5%,18.5%,24.7%,-14.1% (active),36.1%,21.9%,64.3%,47.4%,40.3%,43.5%,53.6%,29%,23.2%,6.42% (active),7.96% (active),11%,30.1%
C/C(=C(\c1ccc(OCCN2CCCCCC2)cc1)c1ccc(OC(=O)c2ccccc2)cc1)c1ccc(Cl)cc1,7.21% (active),73.7%,57.9%,29.8%,33.8%,55.6%,28.4%,-38.9% (active),51.7%,63%,68.6%,26.7%,70.4%,77.1%,49.5%,86.9%,16%,8.86% (active),47.1%
CCOC(=O)c1c(NC(=O)c2ccccc2)sc2c3c(ccc12)OCN(C)C3,-48.4% (active),79.3%,8.15% (active),-13% (active),21.7%,-40.3% (active),-71.2% (active),-90.8% (active),-92.2% (active),-34.4% (active),26.3%,-75.6% (active),68.5%,-68.7% (active),-42% (active),46.5%,-0.327% (active),-33% (active),20.4%
O=C1C(Cl)=C(Nc2ccccc2)C(=O)c2ccccc21,-78.2% (active),97.8%,54.2%,-41.8% (active),39.7%,-85.3% (active),-49.8% (active),-85.5% (active),-91.9% (active),-65.9% (active),-91.9% (active),-42.5% (active),172%,-86.5% (active),-83.6% (active),46.9%,-10.5% (active),-20.1% (active),
CCOC(=O)C1=C(CCl)N(C)C(=O)NC1c1ccc2c(c1)OCO2 (stereo not drawn),34.4%,28.8%,84.5%,68%,36.8%,81.9%,73.2%,40.9%,79%,58.8%,71.9%,69.5%,45.2%,49.5%,36.7%,55.8%,12%,53.2%,58.6%
COc1cc(OC)c2c(=O)c3c(CC=C(C)C)cc(OC)c(O)c3oc2c1,59.8%,60%,92.7%,85.1%,99.2%,76.4%,75.2%,82%,88.4%,91.4%,89.6%,72%,82.9%,79.7%,75.3%,67.7%,76.9%,66.4%,96%
